Reference: the supplement of paper PMC10338343
± gives the standard deviation.

These sequences were tested on MILI (PIWIL2) piRISC loaded with piRNA #1 (26 nt) (assay: pre-steady-state target cleavage rate (min^-1); guide: piRNA #1 5'p-UGAGGUAGUAGGUUGUAUAGUAUCCA; MIWI and MILI are mouse PIWI proteins and EfPiwi is from a freshwater sponge; tags in brackets are library labels; higher = faster piRNA-guided slicing of the target). Conditions: auxiliary factor: 500 nM mouse GTSF1.
How it was run: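 Three pooled Cleave-'n-Seq trials supplied the data, with k3 capped at 0.0001 min^-1. In each, […] transcribed, DNA-blocked target RNA library and 1 nM active affinity-purified piRISC with one synthetic guide reacted in HEPES–potassium acetate buffer at 33 °C for 0–8 or 0–960 min, with or without 500 nM GTSF1 partner protein. Uncleaved targets were sequenced and normalised to depth and to weakly complementary targets. A burst-and-steady-state fit provided the pre-steady-state cleavage rate.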
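Also: 1 nM active piRISC with 0.1 nM target library at 33 °C single turnover.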

| Sequence | pre-steady-state target cleavage rate |
| --- | --- |
| GGAGACCAUAGUAUACAACCUACUACCACA | 0.133 ± 0.015 |
| GGAGACCUAACUAAACUACCUACUACCUCA | 0.0594 ± 0.017 |
| GGAGACCUAUCUAUACAACCAUCUACCUCA | 0.00428 ± 0.0031 |
| GGAGACCUUACUAUAGAACCUACUAGCUCA | 0.00445 ± 0.0038 |
| GGAGACCUUACUACUACAACCUACUACCUCA | 0.107 ± 0.011 |
| GGAGAGGAUUCUUUACAACCUACUACCUCA | 0.167 ± 0.013 |
| GGAGACCUAACUAUUGAACCUACUACCUCA | 0.0878 ± 0.011 |
| GGAGACCUAUGAUUACAACUUACUACCUCA | 0.00657 ± 0.0024 |
| GGAGACCUAUGAUAACAACCUAUCUACCUCA | 0.00737 ± 0.0021 |
| GGAGACCUUACUAUUCUACCUACUACCUCA | 0.124 ± 0.0096 |
| GGAGACCUAUGAUAUGUUCCUACUACCUCG [g2:g12:cont:t1G] | < 0.0001 |
| GGAGACCAAACUAUAGAACCUACUACCUCA | 0.13 ± 0.028 |
| GGAGACCUAUGUAUACAACCUACUACCGCA | 0.085 ± 0.015 |
| GGAGACCUAUCUAUACAACCUACAUGCUCA | 0.068 ± 0.021 |
| GGAGACCUAACUAUAAAACCUACUACCUCA | 0.0772 ± 0.013 |
| GGAGACCUAUGAUAACAACCUUCUACCUCA | 0.0024 ± 0.0021 |
| GGAGACCUAACUAAACAACCUACUUCCUCA | 0.0346 ± 0.013 |
| GGAGACCUAACUAUACAAGCUACAACCUCA | 0.182 ± 0.026 |
| GGAGACCUAUGAAUUCAACCUACUACCUCA | 0.00274 ± 0.0019 |
| GGAGACCUAUGUUUUCAACCUACUACCUCA | 0.00894 ± 0.0025 |

| Sequence | pre-steady-state target cleavage rate |
| --- | --- |
| GGAGACCUAUGAAUACAAACUACUACCUCA | 0.0186 ± 0.0035 |
| GGAGACCUAUGAUAUGUUCGUACUACCUGA | < 0.0001 |
| GGAGACCUAUGAUAACAACCUACGUACCUCA | 0.00286 ± 0.0027 |
| GGAGACCUUACUAUACAACCUACUACGACA | 0.119 ± 0.021 |
| GGAGACCUAACUAUACAUCCUACUACGUCA | 0.173 ± 0.052 |
| GGAGUGGUUACUAUAGAACCUACUACCUCA | 0.175 ± 0.014 |
| GGAGACCUAUCUAUACAACGUUCUACCUCA | 0.00394 ± 0.0033 |
| GGAGACCUAUGUAUUCAACCUACUAGCUCA | 0.0092 ± 0.0033 |
| GGAGACCUAACUAUACAACCUACAACCACA | 0.0203 ± 0.012 |
| GGAGUGGAUACUAUAGAACCUAGUACCUCA | 0.00269 ± 0.0022 |
| GGAGACCUAUGAUUUCAAGCUACUACCUCA | 0.00713 ± 0.0026 |
| GGAGACCAUACUAAACAACCAACUACCUCA | 0.00724 ± 0.003 |
| GGAGAGGAUUCAAUACAACCUACUACCUCA | 0.132 ± 0.01 |
| GGAGACCUAUGAUUACAACCUACUACCUAA | 0.00444 ± 0.003 |
| GGAGACCAUAGUAUACAACGUACUACCUCA | 0.0174 ± 0.0033 |
| GGAGACCUAUGUAUACAACCUACGACCUCA | 0.0402 ± 0.0075 |
| GGAGACCUAUGAUUACAACCUACUUCCUCA | 0.00303 ± 0.0022 |
| GGAGACCUAUGAAUACAAGCUACUACGUCA | 0.0102 ± 0.003 |
| GGAGACCUUACUAUACAACCAUACUACCUCA | 0.0055 ± 0.0037 |
| GGAGACCUAUGUAUACAGCCUACUACCUCA | 0.0196 ± 0.0053 |
